# Shiga inhibitor: Shiga toxin inhibition. Vero cells, Shiga toxin protein synthesis inhibition reporter. inhibition, % at 38.7 µM. hit rate 9.2% among 290,000. AID 2315; in the data active means inhibition mostly above about 28%, no sharp cut-off; inactive means mostly below about 43%; further: 0% is about no effect
# AMA1 RON2 block: AMA1-RON2 (P. falciparum) interaction inhibition; AlphaScreen AMA1-biotinylated RON2 peptide binding; Potency, µM (top dose mostly 58.2 µM), for the others: top-dose activity change, negative = inhibition, usual class: inhibitors; hit rate 0.2% among 360,000; AID 720542;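 further: potency means the concentration at half of the fitted maximal effect; 0% = vehicle wells and -100% = peptide control; nearly all actives have a fitted effect of over 45% in size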
#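 AMA1 (3D7) with his tag at 25 nM final met compounds first, then biotinylated RON2 peptide at 25 nM; detection used donor plus acceptor beads, 10 µg/mL apiece, read by AlphaScreen after 30 min at room temperature.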
# SARS PLP yeast: blocks SARS-CoV papain-like protease in a yeast assay; S. cerevisiae expressing SARS-CoV PLpro, growth rescue; Potency, µM (doses to about 32.9 µM), for the others: at the top dose activity, positive = growth rescue, actives largely listed as activators; hit rate 0.19% among 330,000; AID 485353; calls by dose curve; further: potency means the concentration at half of the fitted maximal effect; 0% is about no effect; nearly all actives have a fitted effect of over 55% in size
# Cycloheximide cs: affects cycloheximide protein synthesis inhibition readout, counter-screen; cell reporter, cycloheximide protein synthesis inhibition counterscreen; max response, %; hit rate 12% among 300,000; in the data active means max response mostly above about 13%, no sharp cut-off; inactive means mostly below about 14%; further: read at 38.3 µM for the half of the compounds with a filed dose; 0% is about no effect
# Pf growth 48h: inhibits P. falciparum growth in the first generation, 48 h; hit rate 5.9% among 310,000; Potency, µM (doses to about 28.7 µM), inactives show at the highest dose activity change, negative = inhibition, actives largely listed as inhibitors; P. falciparum luciferase growth in erythrocytes, 48 h; AID 504832; further: potency means the concentration at half of the fitted maximal effect; on the % scale 0 is the no-effect control and ±100 the full control effect
#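 Read-out is firefly luciferase luminescence from an integrated reporter in P. falciparum, so falling signal marks reduced parasite growth. Infected erythrocytes were at 2% hematocrit and 0.1% parasitemia (final) in Albumax-supplemented RPMI 1640.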
# Pf growth 96h: P. falciparum growth inhibition at 96 hour, primary screen for plastid delayed-death inhibitors | Potency, µM (highest dose often 28.7 µM), without a hit: top-dose activity change, negative = inhibition, most hits filed as inhibitors | hit rate 6.9% among 320,000 | AID 504834 | P. falciparum luciferase reporter growth, 96 h; further: potency means the concentration at half of the fitted maximal effect; on the % scale 0 is the no-effect control and ±100 the full control effect
#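 Luminescence readout: decreased luciferase signal marks inhibited growth of reporter-expressing P. falciparum in infected red cells (2% hematocrit, 0.05% parasitemia final), exposed to compound two generations (96 h, 37 C, 5% CO2).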
# Starred values were filed as active, the others as inactive; ? = inconclusive; nt = no result shown; [ ] = remark or other dose. Rows were chosen to be rich in hits. Some 19% of all compounds tested hit in one or more screens of this group. Unless noted, the call rests on the fitted dose curve; in most records, active means well fitted curve in the direction sought with a large enough effect; inconclusive means small, poorly fitted or top-dose-only effect, or another doubt; inactive means no such curve, though single readings can be large; an effect the other way counts as inactive or inconclusive.
SMILES,Shiga inhibitor,AMA1 RON2 block,SARS PLP yeast,Cycloheximide cs,Pf growth 48h,Pf growth 96h
O=C(CCc1nc2ccccc2[nH]1)NCc1ccc2c(c1)OCO2,-2.5,-2.5%,3.7%,-1.1,7.7%,-14.2%
Cc1sc2nc(CSCC(=O)N(CCC#N)c3ccccc3F)[nH]c(=O)c2c1C,nt,53.8%,-2.0%,nt,?,-16.9%
N/C(=N\OS(=O)(=O)c1ccccc1)c1cccnc1,-1.2,3.4%,15.3%,1.3,10.8%,154.9%
O=c1oc(Nc2ccc(F)cc2)nc2ccccc12,81.2*,-0.6%,-0.6%,16.8*,15.4%,?
C=CCNc1nc(Cl)nc(Nc2ccccc2)n1,40.2*,8.1%,-1.8%,21.5*,51.5%,-7.2%
COC(=O)CSC1=C(C#N)C(c2ccc3c(c2)OCO3)C2=C(CCCC2=O)N1 (stereo not drawn),-4.2,5.8%,-3.8%,-3.1,-16.5%,?
COc1ccc(CCNCC(O)Cn2c3ccccc3c3ccccc32)cc1OC (stereo not drawn),-21.9,-9.4%,-2.5%,-4.5,?,?
COC(=O)/C(=C1/Oc2ccc(C)cc2S1)C(F)(F)F,56.5*,-6.3%,2.4%,24.5*,36.1%,?
Cc1ccc(SCC(=O)Nc2cccc(-c3nnc(-c4ccco4)o3)c2)cc1,56.4*,-4.3%,-10.5%,21.3*,-91.5%,28.2%
CCCc1cc(=O)oc2cc(OCC(=O)NCCCN3CCOCC3)ccc12,-4.5,-3.2%,-2.3%,0.8,10.5%,6.4%
COc1cc(C(CCN2CCCC(C)C2)c2c(OC)cc(OC)c3c2OC(=O)CC3c2ccc(N(C)C)cc2)cc(OC)c1OC (stereo not drawn),-13.2,20µM*,-1.4%,10.0,9.28µM*,10.4µM*
CCOc1ccc(S(=O)(=O)Nc2ccc3c(c2)OCO3)c2cccnc12,18.7,31.6%,-4.6%,23.2*,?,?
O=C(CC[C@H]1O[C@@H](n2cnc3c(NC(=O)c4ccccc4)ncnc32)[C@H](O)[C@@H]1O)NCc1ccco1,nt,-4.2%,nt,nt,nt,nt
Cc1ccc(C(=O)Nc2nc(-c3ccc(F)cc3)cs2)o1,91.7*,14.4%,nt,41.8*,-11.6%,0.0%
CS(=O)(=O)Nn1cnc2ccccc2c1=O,-12.3,-3.1%,-0.4%,1.1,4.3%,175.8%
CCN1C(=O)C(C)S/C1=N\S(=O)(=O)c1ccc(Cl)s1 (stereo not drawn),-11.3,-4.7%,5.8%,-1.9,nt,7.5%
CC1=CC(C2CC(=O)N(c3ccc(C)cc3)C2=O)CC2C(=O)N(c3ccc(C)cc3)C(=O)C12 (stereo not drawn),1.6,0.7%,0.5%,-2.2,-16.1%,-9.3%
N/C(=N\OC(=O)C(c1ccccc1)c1ccccc1)c1ccccn1,48.8*,68.5%,-9.7%,22.2*,13.1µM*,15.3%
Cc1cccc(NC(=O)CSc2nnc(CNC(=O)c3cccs3)o2)c1C,-7.6,3.3%,-1.4%,-2.2,13.7%,-8.9%
CCOc1ccc2[nH]c(=O)c(CN(CCO)C(c3nnnn3C3CCCCC3)C(C)C)cc2c1 (stereo not drawn),-14.8,-8.7%,-5.0%,-1.9,3.29µM*,-17.5%[5.75 µM]
Cc1cccc(CN2CCC(Oc3ccc(C(=O)N4CCCCC4)cc3)CC2)c1,5.3,-13.1%,23.3%,-1.2,?,9.28µM*
CN(C)c1ccc(/C=N/NC(=O)CN(c2cccc(Cl)c2)S(C)(=O)=O)cc1Br,-16.7,-4.6%,4.9%,-1.0,13.1µM*,nt
CCOc1ccc(N(CC(=O)N2CCC(Cc3ccccc3)CC2)S(C)(=O)=O)cc1,-8.1,-14.8%,1.0%,5.2,54.8%,-18.1%
O=C(Nc1ccccc1-c1ccccc1)C1CCCCC1,-2.9,7.7%,24.2%,-4.2,14.1%,-18.7%
C#CCOCCOCCOCCNc1nc(N2CCOCC2)nc(N2CCN(C(=O)Cn3cc(CCCCN)nn3)CC2)n1,nt,-6.5%,nt,nt,nt,nt
SMILES,Shiga inhibitor,AMA1 RON2 block,SARS PLP yeast,Cycloheximide cs,Pf growth 48h,Pf growth 96h
Cc1ccnc(NC(=O)c2cccc(S(=O)(=O)N3CCN(c4ccccc4)CC3)c2)c1,nt,-4.8%,-5.8%,nt,17.3%,-69.6%
CCOC(=O)c1sc(NC(=O)c2cc3ccccc3o2)nc1C,60.6*,-9.7%,-3.0%,39.7*,370.1%,?
COCCNC(=O)[C@H]1C[C@@H]1[C@H](NP(=O)(c1ccccc1)c1ccccc1)c1ccccc1,9.4,11.6%,-3.5%,5.1,2.6%,?
CC(NC(=O)Cc1ccsc1)c1ccc(Cl)cc1Cl (stereo not drawn),-8.4,17.7%,-2.8%,7.5,?,?
CN(C)c1ccc2c(c1)C(=NO)c1ccccc1-2,nt,25.1µM*,nt,nt,nt,nt
Cc1[nH]c(=O)[nH]c(=O)c1S(=O)(=O)N(CC(C)C)CC(C)C,17.0,4.5%,1.3%,-1.2,10.0%,0.1%
CC(=O)Nc1cccc(-c2ccnc3c2CC(C(=O)Nc2ccc(Cl)cc2)O3)c1 (stereo not drawn),nt,-26.1%,nt,nt,nt,nt
O=C(Nc1c(C(=O)N2CCOCC2)cnn1-c1ccccc1)c1ccccc1F,-2.1,11.2%,0.3%,-1.8,30.4%,60.3%
Cc1c(Cl)ccc(S(=O)(=O)NCCN2CCOCC2)c1Cl,10.7,-0.4%,-0.5%,0.0,0.131µM*,-3.4%
O=C(N/N=C/c1cccc(OC(=O)c2cccc(Br)c2)c1)c1ccncc1,30.4,-0.3%,-2.4%,21.1,35.3%,105.8%
COc1ccc(N2C(=O)CSC23C(=O)N2c4c(cccc43)C(C)=CC2(C)C)cc1 (stereo not drawn),-9.7,-13.1%,-24.8%,4.1,nt,7.38µM*
Cc1ccc(F)cc1NC(=O)c1c(-c2ccccc2)noc1C,-8.0,1.9%,-7.5%,-8.8,nt,?
Cc1cc(C)nc(Nc2ccc(N3CCOCC3)cc2)n1,70.4,-7.3%,-1.0%,17.1*,nt,nt
c1ccc(-n2ncc3c(NCCN4CCOCC4)ncnc32)cc1,71.9*,4.4%,6.3%,22.0*,84.8%,11.7µM*
CCCCCCCCCCOc1cc2c(=O)c(C(=O)OCC)c[nH]c2cc1OCC,nt,nt,nt,nt,0.0015µM*,-103.0%
Cc1ccc(-n2nc3c(=O)n(C(C)C(=O)NCCC4=CCCCC4)nc(C)c3c2C)cc1 (stereo not drawn),1.2,0.3%,1.5%,8.9,?,9.28µM*
O=S(=O)(Nc1cccc2ncccc12)c1cccs1,5.8,?,-19.7%,29.0*,?,?
Cc1ccc(C(=O)C[n+]2cc(Br)cc(Br)c2)cc1[N+](=O)[O-],17.2,-3.0%[2.32 µM],-6.0%,-2.6,9.28µM*,?
COc1cccc(C2Nc3ccc4ccccc4c3C3=C2C(=O)CC(C)(C)C3)c1OCC(=O)O (stereo not drawn),-8.6,-2.7%,-3.9%,1.4,?,?
O=C(NCc1ccccc1)c1ccc(C(=O)NCc2ccccc2)cc1,nt,22.6%,nt,nt,nt,nt
COCCN(C(=O)c1ccco1)c1nnc(-c2ccc(OC)c(OC)c2)s1,-3.4,4.8%,18.1%,-2.3,26.6%,-23.9%

# Bioassay records from PubChem BioAssay.
